About 4,200 (4.2%) of roughly 100,000 compounds were called active. The sample as a whole holds a higher share of actives than the screen did. A number with no mark means an inactive call.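 The calls were made as follows: active = single-dose well whose peak fluorescence ratio is a statistical outlier from its plate by either plate-standardised score or position-corrected B-score; inactive = the rest.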
Target: Voltage-dependent T-type calcium channel subunit alpha-1H (Homo sapiens) (UniProt O95180)
Experiment: Cav3.2 calcium influx blockers – cell-based, Fluo-4 calcium fluorescence, FDSS, MLSMR library, primary screen (AID 449739)
Conditions: Cav3.2-expressing cells, at 10 µM, active compounds read low

Chain of Voltage-dependent T-type calcium channel subunit alpha-1H (Homo sapiens) (O95180 whole entry, looked up): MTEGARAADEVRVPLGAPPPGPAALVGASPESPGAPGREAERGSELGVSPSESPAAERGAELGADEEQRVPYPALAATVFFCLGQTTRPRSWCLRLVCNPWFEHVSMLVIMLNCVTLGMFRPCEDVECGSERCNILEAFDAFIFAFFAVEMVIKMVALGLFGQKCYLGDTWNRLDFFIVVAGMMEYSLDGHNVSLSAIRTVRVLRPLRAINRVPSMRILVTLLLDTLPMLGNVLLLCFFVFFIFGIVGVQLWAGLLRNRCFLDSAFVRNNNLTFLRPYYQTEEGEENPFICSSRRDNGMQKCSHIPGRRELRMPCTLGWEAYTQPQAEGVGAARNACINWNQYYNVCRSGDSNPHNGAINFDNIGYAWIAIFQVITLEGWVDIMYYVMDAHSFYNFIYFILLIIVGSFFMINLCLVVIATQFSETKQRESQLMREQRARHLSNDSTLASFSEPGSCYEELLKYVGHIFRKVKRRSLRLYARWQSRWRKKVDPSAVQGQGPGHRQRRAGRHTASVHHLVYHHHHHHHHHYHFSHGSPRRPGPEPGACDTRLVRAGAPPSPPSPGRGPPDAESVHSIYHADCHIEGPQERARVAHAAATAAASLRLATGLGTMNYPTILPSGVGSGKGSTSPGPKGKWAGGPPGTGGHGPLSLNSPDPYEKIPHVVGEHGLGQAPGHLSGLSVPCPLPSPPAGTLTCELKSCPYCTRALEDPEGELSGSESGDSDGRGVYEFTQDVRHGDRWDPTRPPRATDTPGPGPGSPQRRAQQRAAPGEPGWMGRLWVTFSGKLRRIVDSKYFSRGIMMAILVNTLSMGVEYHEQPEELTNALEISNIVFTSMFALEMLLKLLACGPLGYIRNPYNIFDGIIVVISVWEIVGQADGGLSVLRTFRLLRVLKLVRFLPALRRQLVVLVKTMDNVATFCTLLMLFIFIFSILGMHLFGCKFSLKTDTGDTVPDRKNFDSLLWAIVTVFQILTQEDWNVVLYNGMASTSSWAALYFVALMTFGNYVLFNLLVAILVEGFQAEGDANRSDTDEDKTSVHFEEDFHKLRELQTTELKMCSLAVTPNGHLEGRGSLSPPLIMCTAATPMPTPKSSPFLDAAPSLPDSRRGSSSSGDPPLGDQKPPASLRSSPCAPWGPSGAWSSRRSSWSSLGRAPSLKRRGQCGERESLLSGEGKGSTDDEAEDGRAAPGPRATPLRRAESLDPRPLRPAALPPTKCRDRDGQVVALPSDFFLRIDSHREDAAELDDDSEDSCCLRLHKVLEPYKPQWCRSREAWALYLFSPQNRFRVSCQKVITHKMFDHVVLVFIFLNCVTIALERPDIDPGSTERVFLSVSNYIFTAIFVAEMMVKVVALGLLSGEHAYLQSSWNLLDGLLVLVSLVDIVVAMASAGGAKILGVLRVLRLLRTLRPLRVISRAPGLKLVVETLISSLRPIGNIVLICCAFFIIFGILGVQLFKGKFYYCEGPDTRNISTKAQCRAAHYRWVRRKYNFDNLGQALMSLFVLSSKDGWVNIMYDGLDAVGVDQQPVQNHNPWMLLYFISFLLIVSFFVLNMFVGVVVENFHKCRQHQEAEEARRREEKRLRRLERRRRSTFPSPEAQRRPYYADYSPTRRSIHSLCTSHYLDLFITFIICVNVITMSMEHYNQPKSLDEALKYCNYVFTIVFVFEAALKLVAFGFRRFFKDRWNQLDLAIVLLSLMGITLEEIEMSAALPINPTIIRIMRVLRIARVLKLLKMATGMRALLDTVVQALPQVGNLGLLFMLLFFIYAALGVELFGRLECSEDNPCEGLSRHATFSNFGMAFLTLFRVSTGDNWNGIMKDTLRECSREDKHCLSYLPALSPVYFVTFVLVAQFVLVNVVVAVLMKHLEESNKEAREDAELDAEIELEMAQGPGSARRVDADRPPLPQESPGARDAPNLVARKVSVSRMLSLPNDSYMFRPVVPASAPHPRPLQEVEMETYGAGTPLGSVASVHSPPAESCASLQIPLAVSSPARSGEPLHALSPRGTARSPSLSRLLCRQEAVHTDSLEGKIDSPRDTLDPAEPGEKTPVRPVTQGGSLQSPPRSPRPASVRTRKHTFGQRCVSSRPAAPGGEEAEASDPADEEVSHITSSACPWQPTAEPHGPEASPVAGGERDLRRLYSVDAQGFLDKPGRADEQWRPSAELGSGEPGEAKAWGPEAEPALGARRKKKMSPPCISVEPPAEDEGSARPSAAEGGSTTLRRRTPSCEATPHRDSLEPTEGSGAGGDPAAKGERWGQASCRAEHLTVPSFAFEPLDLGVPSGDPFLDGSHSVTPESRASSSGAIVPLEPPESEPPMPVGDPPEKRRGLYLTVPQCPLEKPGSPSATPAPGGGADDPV

| SMILES | B-score |
| --- | --- |
| Cc1cccc(C)c1NC(=O)CSc1nnc(-c2ccccc2)n1Cc1ccc2c(c1)OCO2 | -6.18 (active) |
| C/C=C(/C)C(=O)O[C@@H]1c2cc3c(c4c2[C@@]2(CO4)C(=O)C(OC)=C(OC)C=C2C[C@@H](C)[C@H]1C)OCO3 | -0.0512 |
| COc1ccc(-n2c(Cc3cccn3C)nnc2SCC(=O)Nc2cc(C)cc(C)c2)cc1 | -8.52 (active) |
| COC(=O)c1sccc1NC(=O)CSc1ccccc1NS(=O)(=O)c1cc(Cl)ccc1Cl | -4.82 (active) |
| CC1C/C(=N/NC(=O)c2cccs2)CC(C)(C)C1 (stereo not drawn) | 0.092 |
| Cc1ccc(/C=N/NC(=O)C(NC(=O)c2ccccc2)c2n[nH]c(=O)c3ccccc23)cc1 (stereo not drawn) | -4.96 (active) |
| CC(C)NC(=O)C(=O)NCCCOC(C)C | 0.568 |
| CCC(=O)Nc1ccc(C(=O)Nc2cc(C)on2)cc1 | 0.744 |
| C/C=C\C=C\C(=O)N1CC2(CC(c3cccc(NC(=O)/C(C)=C\C)c3)=NO2)C[C@H]1C(N)=O (stereo partly drawn) | 0.133 |
| O=C(c1ccc(Cl)cc1)c1cnc(Nc2ccccc2)s1 | 0.657 |
| COC(C[C@@H](O)C[C@@H](O)[C@H](C)OCc1ccccc1)OC | 0.484 |
| CC1CC(C)CN(CC(=O)N2c3ccccc3CCc3ccccc32)C1 (stereo not drawn) | -3.85 |
| C#CCOCCOCCOCCNc1nc(N2CCN(C(=O)[C@H](CCC(=O)O)n3cc(C(N)CO)nn3)CC2)nc(N2CCN(C(=O)[C@H](CCCCN)n3cc(C(N)CC(C)C)nn3)CC2)n1 (stereo partly drawn) | -1.41 |
| COc1ccc(-n2c(SCC(=O)Nc3sc4c(c3C#N)CCCC4)nnc2-c2ccc(O)cc2)cc1 | -0.184 |
| Cn1c(C(=O)N2CCC(C(N)=O)CC2)cc2c(=O)n(C)c3ccccc3c21 | 0.0764 |
| O=C(CN1CCCCC1)N1c2ccccc2Sc2ccc(C(F)(F)F)cc21 | -2.51 |
| Cc1nnc(NC(=O)Nc2ccc(Cl)c(Cl)c2)s1 | -0.569 |
| COc1ccc(C[C@H]2CN3C(=NC[C@H]3C)N2CCNC(=O)CCC2CCCCC2)cc1 | -0.267 |
| Cc1noc(C)c1S(=O)(=O)N(CC(=O)Nc1ccc2c(c1)OCCO2)c1ccc(C(C)C)cc1 | -2.62 |
| CC(C)CC(=O)N/C(N)=N/c1nc2ccccc2s1 | -4.05 (active) |
| CC1=NN(Cc2ccccc2)C(=O)/C1=C/c1ccc(N(C)C)cc1 | -2.13 |
| Cc1cccc(N(CC(=O)N2CCOCC2)S(C)(=O)=O)c1 | 0.326 |

| SMILES | B-score |
| --- | --- |
| COc1ccc(OC)c(C(=O)c2ccc(C(=O)O)cc2)c1 | -3.15 |
| Cc1cccc(C(=O)Nc2ccccc2-c2nnn(CC(=O)Nc3ccc4c(c3)OCCO4)n2)c1 | 0.0432 |
| COCCCn1c(SCc2cccc(OC)c2)nc2cc(OC)c(OC)cc2c1=N | -0.819 |
| CCNC(=S)NNC(=O)Cc1ccccc1 | 0.703 |
| Cc1ccc(C(C(=O)NCc2ccco2)N(CC2CCCO2)C(=O)Cn2nnc3ccccc32)cc1 (stereo not drawn) | 0.195 |
| Cc1ccc(/C=N\n2c(-c3ccccc3)n[nH]c2=S)s1 | -0.0777 |
| CC(C)C(NS(=O)(=O)c1cccs1)C(=O)Nc1nc(C(C)(C)C)cs1 (stereo not drawn) | -3.54 |
| N#Cc1nc(-c2ccc(OCc3ccccc3)cc2)oc1NCCCN1CCOCC1 | -0.428 |
| COCCCn1c(SCC(=O)Nc2ccccc2)nnc1-c1ccncc1 | -1.03 |
| CCn1c(CSc2ncccn2)nnc1SCC(=O)N1c2ccccc2CC1C (stereo not drawn) | 0.0736 |
| COc1cccc(N(C(=O)c2ccn[nH]2)C2(C(=O)Nc3c(C)cccc3C)CCCCC2)c1 | -4.96 (active) |
| CC(/C=C/C1(O)C(C)CC(=O)CC1(C)C)OC1OC(CO)C(O)C(O)C1O (stereo not drawn) | 0.424 |
| CCOC(=O)C1Cn2c(nc3c(c2=O)C(C)(CC)Cc2ccccc2-3)S1 (stereo not drawn) | -9.41 (active) |
| CCn1c(Cc2ccccc2)nnc1SCC(=O)Nc1ccccc1 | 0.0752 |
| COc1cccc(N2CCN(C(=O)Nc3ccc4c(c3)NC(=O)CO4)CC2)c1 | -0.0474 |
| CC1=CC(C)(C)Nc2ccc(OC(=O)CN3C(=O)C4CCCCC4C3=O)cc21 (stereo not drawn) | -0.00954 |
| CCO[C@@H]1OC(C(=O)NC2CC2)=C[C@H](C)[C@H]1CCCO | 0.361 |
| O=C(O)C1=C[C@H](c2cccs2)C[C@H](OCCCCO)O1 | 0.408 |
| COc1ccc(-c2nc3c(s2)CCc2onc(-c4ccc(Br)cc4)c2-3)cc1 | 0.734 |
| CCO[C@H]1OC(C(=O)O)=C[C@@H](C2CCCCC2)[C@@H]1CCCO | -0.908 |
| O=C1c2ccccc2S(=O)(=O)c2cc(N3CCN(c4ccccn4)CC3)ccc21 | 0.804 |
| N#Cc1c(C(F)(F)F)cc(-c2ccccc2)nc1SCC(=O)N1CCOCC1 | 1.07 |

| SMILES | B-score |
| --- | --- |
| N#CC1=C(N)Oc2c(sc3ccccc23)C1c1ccco1 (stereo not drawn) | -4.64 (active) |
| c1ccc(Nc2n[nH]nc2-c2ccccc2)cc1 | -7.14 (active) |
| CN1CCN(C(CNS(=O)(=O)c2cccs2)c2cccnc2)CC1 (stereo not drawn) | -0.131 |
| COc1ccc(N2CCN(C(=O)c3ccc4c(Cl)c5c(nc4c3)CCCC5)CC2)cc1 | -0.0196 |
| COC(=O)C1(O)CC(C(C)C)=NN1C(=O)c1ccc(Cl)cc1 (stereo not drawn) | -0.542 |
| CSc1ccc(S(=O)(=O)NCc2ccc(Cl)cc2)cc1 | -1.35 |
| O=c1c2ccccc2c(-c2ccc(F)cc2)nn1-c1ccc(C(F)(F)F)cc1 | 0.392 |
| CC1Cc2ccccc2N1C(=O)CSc1nc2ccccc2o1 (stereo not drawn) | -4.15 (active) |
| O=C(Nc1ccccc1)c1cccnc1Nc1ccccc1 | 0.697 |
| CCS(=O)(=O)n1nc(-c2ccc(OC)cc2)nc1SC | -0.316 |
| CC(=O)c1ccc(Cc2ncc(C(F)(F)F)cc2Cl)s1 | -0.288 |
| Cc1ccc2cc(CCNC(=O)c3ccc4c(c3)OCO4)c(=O)[nH]c2c1 | 0.446 |
| COCc1cc(C)nc2sc(C(=O)NC3CCCCC3)c(N)c12 | -0.0172 |
| Cc1cc2nnc(SCC(=O)N3CCN(c4ccccc4)CC3)n2c(N)n1 | 0.355 |
| O=C(COC(=O)c1ccc2c(c1)OCCO2)NCc1ccccc1 | -0.412 |
| Cc1noc(C)c1C(=O)N(CC(=O)NC1CCCC1)Cc1ccccc1F | 0.408 |
| Cc1ccc(NC(=S)NC(=O)c2ccc(-c3ccccc3)cc2)cc1 | -0.678 |
| COc1ccccc1-c1n[nH]c2c1[C@H](C)CC[C@H]2C(C)C | -2.06 |
| CCN1CCN(Cc2nc3c(c(=O)n(C)c(=O)n3C)n2CC(=O)c2ccccc2)CC1 | 0.531 |
| Cc1cc(N2C(=O)C(=O)/C(=C(/O)c3ccc(Cl)cc3)C2c2cccc(Br)c2)no1 (stereo not drawn) | -7.89 (active) |
| C=CCn1c(Cn2nnc3ccccc32)nnc1SCC(=O)N/N=C/c1cc(Br)cc(OC)c1O | 0.722 |
| COc1ccccc1N(C)S(=O)(=O)c1ccc(C(=O)N2CCC(C(N)=O)CC2)cc1 | -0.0467 |

| SMILES | B-score |
| --- | --- |
| CCNC(=O)c1c(O)c2cccc3c2n(c1=O)CC3 | -0.155 |
| COc1ccc(OC)c(NC(=O)CN2CCN(C(=O)c3ccco3)CC2)c1 | 1.23 |
| Cc1cccc(NC(=O)C2CC(=O)OC23CCCC3)c1 (stereo not drawn) | 2.01 |
| Cc1c(C(=O)OC(C)C)sc(NC(=O)c2cccnc2)c1C#N | -2.15 |
| Cn1c(Cc2cccc3ccccc23)nnc1SCC(=O)N1CCN(c2cccc(Cl)c2)CC1 | -6.61 (active) |
| Cc1cccc(OCc2nnc(SCc3nc4cc(C(F)(F)F)ccc4c(=O)[nH]3)o2)c1 | -1.8 |
| O=C(Cc1c[nH]c2ccccc12)OCCOC(=O)Cc1c[nH]c2ccccc12 | -6.55 (active) |
| Clc1ccc(COn2c(-c3ccc(Cl)cc3Cl)nc3ncccc32)cc1 | -5.63 (active) |
| COCOc1cc(O)c(C(=O)/C=C/c2ccc(OCOC)c(OCOC)c2)c(OCOC)c1 | 0.785 |
| N#Cc1ccc(-c2ccc(Cl)cc2)nc1Oc1ccc(F)cc1 | -0.421 |
| Cc1ccccc1NC(=O)C(C)c1ccc(-c2ccccc2)c(F)c1 (stereo not drawn) | -0.689 |
| COc1ccc(-c2nn(-c3ccccc3)cc2C(=O)Nc2nccs2)cc1OC | -3.24 |
| O=C1CC2(CCCC2)Oc2ccc(Cl)cc21 | -0.0281 |
| COC(=O)CCCC1=CC2=CC(=O)C(C)(OC(=O)c3cccs3)C(=O)C2=CN1CC(C)C (stereo not drawn) | 0.582 |
| COc1ccc(-c2cc(C(=O)n3cnc4ccccc43)c3ccccc3n2)cc1 | -0.0392 |
| CC(C)(C)c1nc2ccccc2c(=O)n1N1C(=O)c2ccccc2C1=O | -0.127 |
| CCc1ccc2c(c1)cc(CN(C(=S)Nc1ccccc1Cl)C1CC1)c1nnnn12 | 0.523 |
| CSc1ccc(S(=O)(=O)Nc2cccc(F)c2)cc1 | -4.09 (active) |
| O=C(c1ccc(-n2cnnn2)cc1)N1CCN(C(c2ccccc2)c2ccccc2)CC1 | -4.29 (active) |
| COc1ccc(OC)c2sc(NC(=O)C3COc4ccccc4O3)nc12 (stereo not drawn) | -4.42 (active) |
| c1ccc(-n2nnnc2NC2CCCCCC2)cc1 | 0.00228 |
| CC(C)(C)[C@H]1C=C(C(=O)NCc2ccccc2)O[C@@H](OCc2ccc(CO)cc2)C1 | -0.683 |
